This passage reports inhibition results from PubChem BioAssay AID1662 (Broad Institute, 2009).

About 4,000 (1.3%) of roughly 300,000 compounds were called active. Shown is part of a subset that was picked to be rich in actives. A number with no mark means an inactive call.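 The calls were made as follows: active = mean replicate score, as percent of positive control median, at least 50; inconclusive = mean below 50 but one replicate at or above 50; inactive = mean and every replicate below 50.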

The test in a line: kanamycin survival loss of SKKanGAS strain – BacTiter-Glo luminescence, streptokinase expression inhibitor project, primary screen (AID 1662).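 Also: strain carries kanamycin resistance gene driven by streptokinase promoter and grows in 40 µg/ml kanamycin; loss of luminescence reflects streptokinase promoter inhibition or plain growth inhibition; 0% = median of DMSO wells and 100% = positive control at its reference dose.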 As to conditions: S. pyogenes SKKanGAS, kanamycin growth, 6 h, at 7.5 µM, hits give high values.
`COc1ccc(S(=O)(=O)N2CCOCC2)cc1C(=O)Nc1nc2ccccc2s1`: the inhibition (commonly the change of the read-out against control, counted positive when it falls) was 1.7%.

For the compound `CCOC(=O)N/N=C/c1cn(Cc2ccccc2Cl)c2ccccc12`, the inhibition is 6.39%.

For the compound `Cc1ccc2c(C)c(C(=O)N3CCN(c4ccncc4)CC3)oc2c1C`, the inhibition is 4.31%.

As to `Cc1cc(C)cc(C(=O)NC(CC(N)=O)c2ccc(N3CCC(N4CCCCC4)CC3)c([N+](=O)[O-])c2)c1` (stereo not drawn), the inhibition is -2.72%.

As to `Cc1c(Cl)c([N+](=O)[O-])nn1CCCC(=O)Nc1cc(Cl)ccc1Cl`, the inhibition was -2.88%.

Consider `O=C(/C=C/c1ccc(Cl)cc1)NCCCn1ccnc1`, for which the inhibition is -2.11%.

Consider `C/C(=N\NC(=S)NC(C)C)c1ccc(C(C)(C)C)cc1`, for which the inhibition was 15.9%.

In the case of `CCCCCCn1cc(C(=O)O)c(=O)c2cc(F)c(N3CCCCC3)cc21`, the inhibition is 10%.

With `O=C(NCc1nnc(SCC(=O)N2CCCc3ccccc32)o1)c1ccccc1F`, the inhibition was 3.7%.

Turning to `CN(C)S(=O)(=O)c1cccc(-c2nn(-c3ccccc3)cc2/C=C2\SC(=S)N(CC(=O)O)C2=O)c1`, the inhibition is 25.2%.

As for `Cc1onc(-c2ccccc2)c1C(=O)NNC(=S)NC(=O)c1ccc(F)cc1`, the inhibition is 7.91%.

In the case of `COc1ccccc1OCCNc1cc(N2CCOCC2)ccc1[N+](=O)[O-]`, the inhibition was -5.71%.

Take `CCCOc1ccc(C2NC(=O)NC(c3ccccc3)=C2C(C)=O)cc1OCC` (stereo not drawn): the inhibition is -8.73%.

On to `CCCCCN(C(=O)CCC(=O)OCCOc1ccc(OC)cc1)c1c(N)n(CCCC)c(=O)[nH]c1=O`, for which the inhibition was -3.52%.

For the compound `Cc1ccc(CSc2nc(-c3ccccc3)c(C#N)c(=O)[nH]2)cc1`, the inhibition was 43.6%.

`NS(=O)(=O)c1ccc(CCNC(=O)CN2C(=O)c3ccccc3S2(=O)=O)cc1`: the inhibition was -2.59%.

Take `O=c1[nH]cnc2c1c(-c1ccccc1)cn2-c1ccc(F)cc1`: the inhibition was -1.74%.

On to `CCCc1ccc(OCC(=O)NNC(=S)NC(=O)c2ccco2)cc1`, for which the inhibition is 113% (active).

Regarding `Cc1ccc2sc(NNC(=O)c3ccc4c(c3)OCCO4)nc2c1C`, the inhibition is 52.7% (active).

On to `COc1ccc(CC(=O)NCC(=O)N/N=C/c2cc(Br)ccc2OC)cc1`, for which the inhibition was 4.99%.

Turning to `Cc1nn(-c2ccccc2)c2sc(C(=O)N(Cc3ccco3)C(C)C(=O)NC(C)(C)C)cc12` (stereo not drawn), the inhibition is 6.98%.

In the case of `CCOC(=O)c1ccc2c(c1)nc(SCC(=O)NC(C)C)n2CC`, the inhibition was -3.36%.

As to `Cc1c(C(N)=O)sc2ncn(CCOc3ccccc3)c(=O)c12`, the inhibition is 2.66%.

Take `O=C(/C=C/c1ccco1)Nc1cccc(-c2nc3ccccc3[nH]2)c1`: the inhibition is 16.2%.

In the case of `COc1ccc(C(=O)/C=C/c2ccc(-c3ccccc3)cc2)cc1CSCC(=O)O`, the inhibition is 51.6% (active).

On to `CC1CCCCN1S(=O)(=O)CCNC(=O)c1ccccc1` (stereo not drawn), for which the inhibition is -1.35%.

Take `O=C(Nc1nnc(-c2ccc(Cl)cc2)o1)c1ccccc1Br`: the inhibition was 93.9% (active).

On to `COc1ccccc1C(=O)NCCC(=O)NN1C(=O)NC2(CCCCC2)C1=O`, for which the inhibition was -9.03%.

As for `N#C/C(=C(\O)C(F)(F)F)c1nnc2n1CCCCC2`, the inhibition is 7.62%.

With `CC1CCc2c(nc3ncnn3c2Nc2ccc(OC(F)(F)F)cc2)C1` (stereo not drawn), the inhibition is 2.5%.

Take `Cc1ccccc1Nc1c([N+](=O)[O-])ccc2nonc12`: the inhibition is 4.67%.

Turning to `Cc1ccnc2nc(C(=O)Nc3nnc(-c4ccccc4)o3)nn12`, the inhibition was 1.08%.

As to `CCCCCC(=O)NC(=S)NNC(=O)c1ccc([N+](=O)[O-])cc1`, the inhibition was 21.9%.

In the case of `CCc1ccc2c(c1)C1(NN=C(c3ccccc3)S1)C(=O)N2` (stereo not drawn), the inhibition is 96.7% (active).

In the case of `COc1cc(NS(=O)(=O)c2ccc(N=Cc3c(C)[nH]n(-c4ccccc4)c3=O)cc2)nc(OC)n1`, the inhibition was 7.41%.

For the compound `CC(C)C1N=C2c3ccccc3N=C(SCC(=O)c3ccc(O)c(O)c3)N2C1=O` (stereo not drawn), the inhibition was 19%.

For the compound `COC(=O)C1(C)NC(c2ccc(C)cc2)C2C(=O)N(c3ccc(F)cc3)C(=O)C21` (stereo not drawn), the inhibition is 0.707%.

For the compound `C=CCSc1nc2c(c(=O)[nH]c(=O)n2C)n1Cc1ccccc1`, the inhibition was -11.2%.

With `Cc1ccc(S(=O)(=O)N2CCC(C(=O)OCC(=O)N(C)c3ccccc3)CC2)cc1C`, the inhibition is -2.14%.

As for `COc1ccc(OC)c(NC(=O)c2ccc3c(c2)CCN3S(C)(=O)=O)c1`, the inhibition was -4.51%.

Regarding `CCc1nnc(NC(=O)C2CC(=O)N(c3ccc4c(c3)OCCO4)C2)s1` (stereo not drawn), the inhibition was -3.71%.

On to `CCOC(=O)C1(Cc2ccccc2C)CCCN(C(=O)CN2C(=O)CSC2=O)C1` (stereo not drawn), for which the inhibition is 5.85%.

Consider `COC(=O)N/N=C/c1c[n+]([O-])c2ccccc2[n+]1[O-]`, for which the inhibition was 50.6% (active).

Take `O=C1/C(=C\c2ccccc2Cl)SC(=S)N1CCC(=O)N1CCCc2ccccc21`: the inhibition is -4.28%.

Consider `CC(=C1C(=O)c2ccccc2C1=O)N1CCN(c2ccccn2)CC1`, for which the inhibition was 1.02%.

In the case of `c1ccc(-c2cc(N3CCCCC3)c3ccccc3n2)cc1`, the inhibition was 13.6%.

Turning to `Cc1noc(C)c1CSCC(=O)Nc1nc2ccc(Oc3ccccc3)cc2s1`, the inhibition is 51.3% (active).

Take `COC(=O)c1cc(CNC(=O)CC(C)c2ccccc2)ccc1OC` (stereo not drawn): the inhibition is -1.27%.

Turning to `O=C(NNC(=S)NC(=O)c1cn(-c2ccccc2)nc1-c1ccccc1)c1ccncc1`, the inhibition was 99.7% (active).

As to `O=C(NCCOc1ccccc1F)Nc1ccc(Br)cc1`, the inhibition is -7.4%.

For `Cc1ccc(C)c(C(C)NC(=O)C2CCCO2)c1` (stereo not drawn), the inhibition is 1.89%.

For `CCN(CC(=O)Nc1cc(Cl)ccc1C)C(=O)CN1C(=O)NC2(CCCC2)C1=O`, the inhibition is 9.28%.

`O=C(NNC1=C(C(=O)C(F)(F)F)CCC1)c1ccncc1`: the inhibition was 18.5%.

On to `COc1ccccc1CNS(=O)(=O)c1cc2c3c(c1)CCC(=O)N3CCC2`, for which the inhibition was -8.56%.

Consider `Cc1ccc(CS(=O)(=O)c2ncc(Cl)c(C(=O)Nc3nnc(C)s3)n2)cc1`, for which the inhibition is 2.36%.

In the case of `Cc1cccc(NC(=O)Nc2nnc(-c3ccccc3)o2)c1`, the inhibition was 15%.

Regarding `O=C(c1ccccc1)N1N=C(c2ccccc2O)CC1c1ccc(Br)cc1` (stereo not drawn), the inhibition was 18.1%.

In the case of `O=C(Nc1ccccc1Cl)NC1(C(=O)N2CCOCC2)CCCCC1`, the inhibition is -13%.

With `COc1cccc(CNC(=O)Cc2csc(Nc3nc(=S)[nH]c4ccccc34)n2)c1`, the inhibition was 5.91%.

Regarding `CCNc1nc(NC(C)C)nc(N2CC(=O)N(CC(=O)OCC)C2=N)n1`, the inhibition was 0.266%.

As for `O=C(OCc1ccc(Br)cc1)c1cccc(-c2nnc(-c3ccccc3)o2)c1`, the inhibition was 7.23%.

Regarding `CC1(C)S[C@@H]2[C@H](NC(=O)COc3ccccc3)C(=O)N2C1C(=O)OCc1ccccc1` (stereo partly drawn), the inhibition is 97% (active).

As for `CCc1ccc2nc3sc(C(=O)Nc4nnc(CC)s4)c(N)c3cc2c1`, the inhibition was 95.3% (active).

`CCCC(=O)NC(Nc1ccccc1OC)C(Cl)(Cl)Cl` (stereo not drawn): the inhibition is 1.6%.

In the case of `O=C(Nc1ccc2ccccc2c1)/C(=C/c1cccc(Br)c1)NC(=O)c1ccco1`, the inhibition is 14.5%.

On to `CCOC(=O)c1sc(=S)n2c1[nH]c(=O)c1ccc(C(=O)OC)cc12`, for which the inhibition is 66.6% (active).

`O=C(NCCc1ccccn1)c1cc(-c2ccc(Cl)cc2)nc2ccccc12`: the inhibition was 1.78%.

`CCc1nc(NCCO)c(C#N)c2c1CCCC2`: the inhibition was -3.02%.

With `O=C(Cc1c(F)cccc1Cl)N1CCN(C(=O)c2ccco2)CC1`, the inhibition was -1.63%.

Turning to `COc1ccc(C(CNC(=O)c2cccc(NS(=O)(=O)c3ccc(C)c(F)c3)c2)N2CCCC2)cc1` (stereo not drawn), the inhibition is -16%.

As to `CSc1ccc(CN(C)CC(=O)NCc2ccc(F)cc2)cc1`, the inhibition is -18.5%.

Turning to `Cc1ccc(C(=O)Nc2nnc(C3=COCCO3)o2)cc1C`, the inhibition is 85.9% (active).

As for `CCOC(=O)C1(Cc2cccc(OC)c2)CCCN(C(=O)CCSC)C1` (stereo not drawn), the inhibition is 1.89%.

With `CC(C)Cc1oc(C(=O)O)cc1CN`, the inhibition was 4.13%.

In the case of `COc1ccc(C(=O)NC2=NCCS2)c(OC)c1`, the inhibition is -2.91%.

Take `O=C(CC1SC(=Nc2ccccc2F)N(CCN2CCOCC2)C1=O)Nc1ccc(F)cc1F` (stereo not drawn): the inhibition was -5.01%.

Consider `CC(CNc1ccc([N+](=O)[O-])cc1)NC(=O)c1ccccc1Br` (stereo not drawn), for which the inhibition is -0.0993%.

As to `Cc1c(Cl)c([N+](=O)[O-])nn1Cc1ccc(C(=O)N/N=C\c2cc(Cl)ccc2O)o1`, the inhibition is 96.5% (active).

With `Cc1cc(Cl)c2oc(C(=O)N3CCC(O)(c4ccccc4)CC3)c(C)c2c1`, the inhibition was 64.2% (active).

As for `O=C(CN(c1cccc(Cl)c1)S(=O)(=O)c1ccccc1)NN=C1CCCC1`, the inhibition was 6.57%.

`COc1ccc(CC(=O)N/N=C/c2cc([N+](=O)[O-])cc(Br)c2O)cc1`: the inhibition was 61.6% (active).

In the case of `Nc1cccc2c1C(=O)N(Cc1nnc(-c3ccccc3Br)o1)C2=O`, the inhibition is -13.7%.

On to `CCOc1cc(NC(=O)CCl)c(OCC)cc1NC(C)=O`, for which the inhibition is -2.78%.

`Cc1cc(N/N=C\c2ccc(Br)cc2)nc(-n2nc(C)cc2C)n1`: the inhibition was 102% (active).

Regarding `COc1cc2ccccc2cc1C(=O)Nc1nc(C)c(C(C)=O)s1`, the inhibition is -5.23%.

For the compound `O=C(Nc1cc(C(F)(F)F)ccc1Cl)C(=O)N1CCCCC1`, the inhibition is -4.87%.

For `Cc1ccc(OCCCCc2c(C)n[nH]c2C)cc1`, the inhibition is 87.2% (active).

`COc1cccc(NC(=O)C2C(c3ccccc3)C2(Cl)Cl)c1` (stereo not drawn): the inhibition was 31.8%.

`c1ccc(-c2oc3ncnc(N4CCOCC4)c3c2-c2ccccc2)cc1`: the inhibition is -2.29%.

For the compound `COCCCNC(=O)C1CC(=O)N(CCc2ccc(F)cc2)C1` (stereo not drawn), the inhibition was 1.79%.

Consider `CN(C)CCn1c2c(c(SCC(=O)Nc3ccccc3C(F)(F)F)nc1=O)CCCC2`, for which the inhibition was -16.8%.

Regarding `O=C(Nc1cccc(-c2nc3ccccc3[nH]2)c1)c1ccc(C(=O)Nc2cccc(-c3nc4ccccc4[nH]3)c2)cc1`, the inhibition is 64% (active).

On to `Cc1ccc(-c2ccc(=O)n(Cc3ccc(F)cc3Cl)n2)cc1`, for which the inhibition was 12.7%.
